The values below come from PubChem BioAssay.

Assay [1] addresses Nuclear receptor coactivator 3 (Homo sapiens) (UniProt Q9Y6Q9). Kind of assay: NCOA3 GAL4-fusion reporter inhibition – cell-based, luminescence, quadruplicate, confirmation (AID 588792;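 active = mean inhibition over 43.08%, the solvent-only control mean plus 3 SD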;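 note: 0% = DMSO treated cells and 100% = gossypol at 36 µM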). As to conditions: HEK293 GAL4-SRC3 luciferase reporter, at 3.6 µM, active compounds read high. For orientation: Reporter assays use an easily measured gene product as a stand-in for the process of interest.

The subject of assay [2] is transactivating tegument protein VP16 (Human herpesvirus 1), Gal4-VP16 luciferase reporter. Kind of assay: repression of VP16-driven luciferase reporter – cell-based, luminescence, high throughput, counter-screen for SRC3 inhibitor project (AID 588794; in the data active = inhibition above about 30%). As to conditions: mammalian cells, at 3.6 µM, active compounds read high.
The target of assay [3] is Nuclear receptor coactivator 1 (Homo sapiens) (UniProt Q15788). Nature of the assay: NCOA1 GAL4-fusion reporter inhibition – cell-based, luminescence, quadruplicate, confirmation (AID 588820).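 Note: 0% = DMSO wells and 100% = gossypol 36 µM treated wells.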 As to conditions: HEK293 GAL4-SRC1 luciferase reporter, at 3.6 µM, active compounds read high.
Chain of Nuclear receptor coactivator 1 (Homo sapiens) (Q15788 whole entry, looked up, the tested form may be a part): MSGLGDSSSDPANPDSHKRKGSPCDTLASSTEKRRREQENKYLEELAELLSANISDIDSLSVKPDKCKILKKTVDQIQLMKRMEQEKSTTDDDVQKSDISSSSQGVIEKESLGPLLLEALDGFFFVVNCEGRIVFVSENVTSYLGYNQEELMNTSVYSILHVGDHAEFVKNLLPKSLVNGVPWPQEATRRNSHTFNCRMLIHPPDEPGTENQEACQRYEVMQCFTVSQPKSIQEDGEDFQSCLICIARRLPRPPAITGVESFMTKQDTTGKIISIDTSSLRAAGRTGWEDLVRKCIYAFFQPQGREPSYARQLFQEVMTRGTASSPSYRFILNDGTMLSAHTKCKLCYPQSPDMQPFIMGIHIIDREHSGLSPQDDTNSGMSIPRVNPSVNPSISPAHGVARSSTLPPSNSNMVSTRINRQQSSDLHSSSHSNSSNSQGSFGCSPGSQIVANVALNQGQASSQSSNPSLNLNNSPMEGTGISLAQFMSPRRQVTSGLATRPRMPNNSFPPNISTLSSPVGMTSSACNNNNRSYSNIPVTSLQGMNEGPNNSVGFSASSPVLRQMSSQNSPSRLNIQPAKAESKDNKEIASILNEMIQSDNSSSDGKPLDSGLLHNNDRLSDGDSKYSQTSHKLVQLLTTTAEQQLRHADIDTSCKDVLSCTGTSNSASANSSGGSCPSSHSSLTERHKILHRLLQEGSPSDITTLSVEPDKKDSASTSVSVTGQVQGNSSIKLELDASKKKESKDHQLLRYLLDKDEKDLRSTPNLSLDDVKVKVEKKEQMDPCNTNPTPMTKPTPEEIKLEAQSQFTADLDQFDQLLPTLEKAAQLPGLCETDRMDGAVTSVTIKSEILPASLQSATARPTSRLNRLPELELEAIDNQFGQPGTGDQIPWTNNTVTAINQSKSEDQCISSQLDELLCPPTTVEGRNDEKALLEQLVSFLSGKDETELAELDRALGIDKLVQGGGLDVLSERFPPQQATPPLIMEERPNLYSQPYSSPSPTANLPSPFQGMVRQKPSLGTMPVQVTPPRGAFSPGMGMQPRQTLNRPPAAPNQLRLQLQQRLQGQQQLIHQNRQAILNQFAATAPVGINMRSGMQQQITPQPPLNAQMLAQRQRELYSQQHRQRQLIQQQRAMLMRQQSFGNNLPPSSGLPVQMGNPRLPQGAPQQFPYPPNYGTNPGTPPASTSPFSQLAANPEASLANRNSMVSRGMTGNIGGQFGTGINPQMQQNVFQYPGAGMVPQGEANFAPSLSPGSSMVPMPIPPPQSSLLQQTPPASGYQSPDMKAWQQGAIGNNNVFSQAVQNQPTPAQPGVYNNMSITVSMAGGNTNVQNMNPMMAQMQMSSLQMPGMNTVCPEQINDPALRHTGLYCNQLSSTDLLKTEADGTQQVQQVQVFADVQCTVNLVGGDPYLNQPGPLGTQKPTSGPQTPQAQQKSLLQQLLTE
The nature of assay [4]: repression of VP16-driven luciferase reporter – cell-based, luminescence, high throughput, counter-screen for SRC1 inhibitor project (AID 588824; in the data active = inhibition above about 25%). The conditions noted are these: cell-based VP16 transactivation luciferase luminescence; at 3.6 µM; active compounds read high.
Assay [5] in a line: StAR promoter reporter inhibitors, counter-screen for LRH-1 inverse agonist project, cell-based, luminescence, high throughput (AID 651611; in the data active = inhibition above about 28%). As to conditions: StAR promoter luciferase reporter counterscreen, at 3.6 µM, active compounds read high.
The target of assay [6] is Nuclear receptor subfamily 5 group A member 2 (Homo sapiens) (UniProt O00482). Kind of assay: NR5A2 activity suppression in reporter cells – cell-based, luminescence, confirmation (AID 651613; in the data active = inhibition above about 42%;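 note: HEK293T cells co-transfected with LRH-1 and StAR promoter luciferase reporter; 0% = vehicle wells and 100% = parental cells lacking receptor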). The conditions noted are these: cell-based LRH-1 luciferase reporter, inverse agonism; at 3.6 µM; active compounds read high.
Chain of Nuclear receptor subfamily 5 group A member 2 (Homo sapiens) (O00482 whole entry, looked up): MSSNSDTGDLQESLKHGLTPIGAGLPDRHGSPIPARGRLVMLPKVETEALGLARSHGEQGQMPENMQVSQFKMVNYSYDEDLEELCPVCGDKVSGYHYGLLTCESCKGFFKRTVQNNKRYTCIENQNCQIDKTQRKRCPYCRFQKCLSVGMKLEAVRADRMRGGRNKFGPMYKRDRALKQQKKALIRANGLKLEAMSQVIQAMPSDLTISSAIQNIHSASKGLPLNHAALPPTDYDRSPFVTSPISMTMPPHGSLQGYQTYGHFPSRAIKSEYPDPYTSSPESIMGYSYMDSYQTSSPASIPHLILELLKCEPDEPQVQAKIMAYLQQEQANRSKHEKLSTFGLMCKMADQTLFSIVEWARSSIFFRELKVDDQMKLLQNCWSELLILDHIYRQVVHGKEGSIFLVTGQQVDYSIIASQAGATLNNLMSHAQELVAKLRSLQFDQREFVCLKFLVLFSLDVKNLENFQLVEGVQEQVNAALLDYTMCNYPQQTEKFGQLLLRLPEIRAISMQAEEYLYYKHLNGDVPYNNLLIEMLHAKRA
The target of assay [7] is Steroidogenic factor 1 (Homo sapiens) (UniProt Q13285). Kind of assay: inverse agonism at SF1 nuclear receptor – cell-based, luminescence, high throughput, counter-screen for LRH-1 inverse agonist project (AID 651614; in the data active = inhibition above about 44%;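 note: cells cotransfected with StAR promoter reporter and SF1 expression vector; 0% = vehicle on cells with receptor and 100% = vehicle on cells lacking receptor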). The conditions noted are these: cell-based SF1 luciferase reporter, at 3.6 µM, active compounds read high. (A counterscreen serves to expose hits that act by an unwanted route or on another target.)

Assay [8] can be described thus: compounds suppressing VP16-driven luciferase signal – cell-based, luminescence, high throughput, counter-screen for LRH-1 inverse agonist project (AID 651615; in the data active = inhibition above about 33%). As to conditions: Gal4-VP16 luciferase reporter cells, at 3.6 µM, active compounds read high.
Assay [9] has as its system transactivating tegument protein VP16 (Human herpesvirus 1). Kind of assay: compounds suppressing VP16-driven luciferase signal – cell-based, luminescence, single concentration, counter-screen for SRC2 inhibitor project (AID 652007; in the data active = inhibition above about 36%). As to conditions: cell-based VP16 transactivation luciferase reporter, at 8.9 µM, active compounds read high.
The target of assay [10] is Nuclear receptor coactivator 2 (Homo sapiens) (UniProt Q15596). Kind of assay: inhibition of GAL4-SRC2 driven luciferase expression – cell-based, luminescence, HEK293, triplicate, confirmation (AID 652008;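 active = mean inhibition above 46.5%, the solvent-only control mean plus 3 SD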;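 note: 0% = DMSO-treated cells and 100% = Gossypol at 36 µM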). The conditions noted are these: HEK293 GAL4-SRC2 luciferase reporter, at 8.9 µM, active compounds read high.
Chain of Nuclear receptor coactivator 2 (Homo sapiens) (Q15596 whole entry, looked up, the tested form may be a part): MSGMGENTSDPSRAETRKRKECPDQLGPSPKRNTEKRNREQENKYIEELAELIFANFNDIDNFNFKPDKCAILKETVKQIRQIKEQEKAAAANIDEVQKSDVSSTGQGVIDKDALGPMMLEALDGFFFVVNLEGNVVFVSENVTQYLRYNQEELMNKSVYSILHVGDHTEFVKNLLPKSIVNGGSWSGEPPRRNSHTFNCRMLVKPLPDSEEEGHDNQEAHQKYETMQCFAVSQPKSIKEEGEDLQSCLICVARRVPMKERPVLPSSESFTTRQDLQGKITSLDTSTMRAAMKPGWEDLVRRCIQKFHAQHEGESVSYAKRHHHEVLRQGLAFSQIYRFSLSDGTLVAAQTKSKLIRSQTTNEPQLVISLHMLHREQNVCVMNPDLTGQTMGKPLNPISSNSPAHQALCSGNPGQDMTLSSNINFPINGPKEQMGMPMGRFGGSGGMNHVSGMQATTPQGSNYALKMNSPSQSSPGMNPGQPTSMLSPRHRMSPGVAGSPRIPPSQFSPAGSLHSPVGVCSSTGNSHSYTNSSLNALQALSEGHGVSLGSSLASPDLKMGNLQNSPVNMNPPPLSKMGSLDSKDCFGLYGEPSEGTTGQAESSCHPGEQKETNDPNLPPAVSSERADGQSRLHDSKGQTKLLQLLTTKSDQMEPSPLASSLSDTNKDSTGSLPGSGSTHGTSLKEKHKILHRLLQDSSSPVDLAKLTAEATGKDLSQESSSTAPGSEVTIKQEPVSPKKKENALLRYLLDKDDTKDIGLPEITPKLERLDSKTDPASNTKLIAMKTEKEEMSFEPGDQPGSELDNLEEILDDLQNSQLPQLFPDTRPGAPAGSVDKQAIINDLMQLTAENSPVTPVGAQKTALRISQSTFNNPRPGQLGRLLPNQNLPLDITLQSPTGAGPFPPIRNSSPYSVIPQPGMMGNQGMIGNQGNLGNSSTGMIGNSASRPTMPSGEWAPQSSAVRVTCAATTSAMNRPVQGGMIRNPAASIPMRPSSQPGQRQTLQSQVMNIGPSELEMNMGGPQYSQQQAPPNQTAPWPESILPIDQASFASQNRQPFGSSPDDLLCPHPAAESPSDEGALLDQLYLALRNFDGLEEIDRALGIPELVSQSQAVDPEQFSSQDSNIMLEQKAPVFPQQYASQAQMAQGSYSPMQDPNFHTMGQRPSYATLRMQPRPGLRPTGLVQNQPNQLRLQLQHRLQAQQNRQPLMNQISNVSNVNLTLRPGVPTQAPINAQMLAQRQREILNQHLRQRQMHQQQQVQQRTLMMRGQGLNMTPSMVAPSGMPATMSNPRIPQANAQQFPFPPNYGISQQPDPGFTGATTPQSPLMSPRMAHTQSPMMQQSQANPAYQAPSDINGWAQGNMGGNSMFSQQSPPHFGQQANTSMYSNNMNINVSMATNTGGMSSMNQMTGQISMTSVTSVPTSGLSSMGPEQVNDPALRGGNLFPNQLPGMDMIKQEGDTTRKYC

A number with no mark means an inactive call. Activity calls are given as the source filed them.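 Rule for the calls, unless noted: active = mean inhibition above 46.68%, the untreated control wells mean plus 3 SD; inactive = the rest.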

Chain of Nuclear receptor coactivator 3 (Homo sapiens) (Q9Y6Q9 whole entry, looked up, the tested form may be a part): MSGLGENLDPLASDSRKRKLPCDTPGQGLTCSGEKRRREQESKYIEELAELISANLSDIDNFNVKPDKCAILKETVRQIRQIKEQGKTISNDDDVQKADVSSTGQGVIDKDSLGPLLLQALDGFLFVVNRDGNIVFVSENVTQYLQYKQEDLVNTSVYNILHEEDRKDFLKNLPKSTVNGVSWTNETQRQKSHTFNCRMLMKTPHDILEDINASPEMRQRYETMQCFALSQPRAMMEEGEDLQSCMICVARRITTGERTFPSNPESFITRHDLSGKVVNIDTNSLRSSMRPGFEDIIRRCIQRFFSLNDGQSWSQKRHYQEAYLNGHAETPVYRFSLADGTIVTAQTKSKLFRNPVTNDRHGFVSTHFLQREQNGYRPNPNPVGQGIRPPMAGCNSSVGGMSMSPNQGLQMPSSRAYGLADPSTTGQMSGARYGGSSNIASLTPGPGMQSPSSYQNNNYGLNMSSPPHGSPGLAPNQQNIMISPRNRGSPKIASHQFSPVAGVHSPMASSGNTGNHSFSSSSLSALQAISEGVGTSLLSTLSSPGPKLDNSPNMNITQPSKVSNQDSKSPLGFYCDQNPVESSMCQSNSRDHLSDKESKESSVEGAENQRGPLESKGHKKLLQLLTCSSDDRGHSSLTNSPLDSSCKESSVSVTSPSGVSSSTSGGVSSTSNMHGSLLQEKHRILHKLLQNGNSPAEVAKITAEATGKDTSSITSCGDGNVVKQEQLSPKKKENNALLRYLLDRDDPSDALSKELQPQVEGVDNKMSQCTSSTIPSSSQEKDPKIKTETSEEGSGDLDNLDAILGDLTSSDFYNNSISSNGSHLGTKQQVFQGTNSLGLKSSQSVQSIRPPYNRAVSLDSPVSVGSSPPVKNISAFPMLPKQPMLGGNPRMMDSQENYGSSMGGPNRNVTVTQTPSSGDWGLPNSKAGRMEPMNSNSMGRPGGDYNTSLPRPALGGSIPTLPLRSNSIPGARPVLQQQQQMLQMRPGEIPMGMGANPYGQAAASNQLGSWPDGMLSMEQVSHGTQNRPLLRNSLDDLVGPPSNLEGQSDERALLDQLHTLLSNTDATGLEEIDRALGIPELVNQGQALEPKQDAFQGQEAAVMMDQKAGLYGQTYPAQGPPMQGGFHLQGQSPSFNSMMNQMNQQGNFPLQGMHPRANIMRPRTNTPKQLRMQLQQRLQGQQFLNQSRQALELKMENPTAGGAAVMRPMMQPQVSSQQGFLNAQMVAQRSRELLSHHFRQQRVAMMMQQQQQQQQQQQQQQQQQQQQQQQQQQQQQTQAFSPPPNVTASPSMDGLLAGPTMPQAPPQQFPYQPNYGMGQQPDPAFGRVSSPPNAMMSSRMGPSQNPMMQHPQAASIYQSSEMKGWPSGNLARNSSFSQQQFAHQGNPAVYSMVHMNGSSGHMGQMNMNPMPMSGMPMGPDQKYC

Consider `CC(=O)OCC12CC(OC(=O)CC(C)C)C(C)=CC1OC1C(O)C(OC(C)=O)C2(C)C12CO2` (configuration not stated), for which the inhibition (usually the change of the read-out against control, counted positive when it falls) is 95.1% (active) in assay [1]; 91.9% (active) in assay [2]; 88.5% (active) in [3]; 88.9% (active) in assay [4]; 97% (active) in assay [5]; 110% (active) in assay [6]. Besides, the inhibition in assay [7] was 98.3% (active); in assay [8], 97.8% (active); in assay [9], 79.1% (active); in assay [10], 75.4% (active).
Take `CC(N)C(=O)NC1C2C(=C(O)CC(O)C2O)C(=O)OC1(C)C(Cl)Cl` (configuration not stated): the inhibition is 98.8% (active) in [1]; 96.8% (active) in assay [2]; 88.6% (active) in assay [3]; 96.8% (active) in assay [4]; 96.4% (active) in assay [5]; 110% (active) in [6]. The inhibition in assay [7] was 98.5% (active); in assay [8] it was 98.3% (active); in [9] it was 77.2% (active); in assay [10] it was 74.3% (active).
On to `CC(=O)OC1CC(OC2C(O)CC(OC3C(O)CC(OC4CCC5(C)C(CCC6C5CCC5(C)C(C7=CC(=O)OC7)C(O)CC65O)C4)OC3C)OC2C)OC(C)C1OC1OC(CO)C(O)C(O)C1O` (configuration not stated), for which the inhibition in assay [1] was 93.4% (active); in assay [2], 79.7% (active); in assay [3], 39.1%; in [4] it was 72.8% (active); in [5], 97.7% (active); in assay [6] it was 111% (active). Also, the inhibition in assay [7] is 99.3% (active); in [8] it was 85.1% (active); in assay [9] it was 61.8% (active); in assay [10], 13.5%.
As to `CC(=NNC(=S)N1CC2CCC(CC2)C1)c1nccs1`, the values for the inhibition in [3] and in [4] were 62.2% (active) and 74.4% (active), respectively.
As for `COC(=O)C1=C(c2ccc(-c3ccccc3)c(F)c2)C[C@@H]2CC[C@H]1N2C(=O)NC1CC1`, the figures for the inhibition in assay [3] and in assay [4] were 15.1% and 25.6% (active), respectively.
Take `COC(=O)C1=C(c2ccc(-c3ccccc3)c(F)c2)C[C@@H]2CC[C@H]1N2C(=O)N1CCCCC1`: the inhibition in assay [1] is 18.3%; in assay [2], 39% (active); in [9] it was 19.5%; in assay [10], 35.4%.
As to `CCC(c1nnnn1-c1ccc2c(c1)OCCO2)N1CCC(n2c(=O)[nH]c3ccccc32)CC1` (configuration not stated), the inhibition in assay [3] is -22%; in [4], 9.85%.
On to `COc1ccc(-n2nnnc2C(c2cccc3ccccc23)N2CCC3(CC2)C(=O)NCN3c2ccccc2)cc1` (configuration not stated), for which the inhibition in assay [3] was -1.91%; in assay [4], 5.57%.
Take `O=c1[nH]c2ccccc2n1C1CCN(C(c2cccs2)c2nnnn2-c2ccc3c(c2)OCCO3)CC1` (configuration not stated): the values for the inhibition in [3] and in assay [4] were -26.2% and 25.5% (active), respectively.
On the same counts, the results for `CCN(CC)C(=O)c1ccc(NC(=O)c2cccc(S(=O)(=O)N3CCN(Cc4ccccc4)CC3)c2)cc1` are -1.69% and 20.8%.
As for `CC(=CCOc1ccc2ccc(=O)oc2c1)C1=CC(=O)C(C)(C)O1`, the values for the inhibition in assay [3] and in assay [4] were 17.3% and 35.2% (active), respectively.
Take `CCC(c1nnnn1Cc1ccccc1)N1CCC(n2c(=O)[nH]c3ccccc32)CC1` (configuration not stated): the inhibition in assay [3] was -50.1%; in assay [4] it was 0.59%.
As to `C[C@H]1CCC/C=C/[C@@H]2C[C@H](O)C[C@H]2[C@@H](O)/C=C/C(=O)O1`, the inhibition was 64.3% (active) in assay [1]; 77.3% (active) in assay [2]; 81.5% (active) in [5]; 85.4% (active) in assay [6]; 80% (active) in [7]; 74.8% (active) in [8].
Consider `CN1CCN(c2cccc3c2C(=O)c2ccccc2C3=O)CC1`, for which the inhibition was 20.1% in assay [3] and 14.8% in [4].
`CCC(C)(C)n1nnnc1CN1CCC(n2c(C)nc3cc(C(F)(F)F)ccc32)CC1`: the inhibition in assay [3] was 17.3%; in assay [4] it was -2.08%.
On the same counts, the results for `CN1CCN(c2cc(N3CCCCCC3)c(F)cc2[N+](=O)[O-])CC1` are -15.1% and -7.21%.
